# From PubChem BioAssay (NCATS)
# Unmarked numbers belong to inactive results. Results filed as inconclusive are left out. Active and inactive are the calls of the source.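 How the source made its calls, unless noted: active means compounds whose dose series gives a full or clear partial fitted curve of increased nuclear translocation; inconclusive means weak partial curve or effect only at the top dose; inactive means no dose-dependent translocation response.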
# Tests used:
# [1] = biological target: Glucocorticoid receptor (Homo sapiens) (UniProt P04150); test: GR-GFP Redistribution (AID 450); conditions: U2OS GR-GFP nuclear translocation, laser cytometry, 2 h; further: potency means the concentration at half of the fitted maximal effect
# [2] = biological target: Glucocorticoid receptor (Homo sapiens) (UniProt P04150); test: GR-EFC Redistribution (AID 451; calls by dose curve; further: potency means the concentration at half of the fitted maximal effect); conditions: CHO-K1 GR-EFC translocation, beta-gal luminescence, 2 h
# Method in brief: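 CHO-K1 cells expressing nuclear EA and GR-ED fragments of b-gal; compounds titrated up to 46 uM final, 2 h at 37 C. GR nuclear translocation read as complemented b-gal luminescence after 1 h RT detection.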
# [3] = biological target: Mitogen-activated protein kinase 10 (Mus musculus) (UniProt Q61831); test: JNK3 AlphaScreen Assay (AID 530; active means well fitted curve in either direction with a large enough effect, not every such curve was filed as active;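 further: kinase came from lysate of stimulated human HepG2 cells; signal reports phosphorylation of biotinylated GST-cJun 1-79 at Ser73 with 10 µM ATP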); conditions: JNK3 lysate, c-Jun phosphorylation; series mostly up to 57.1 µM
# Method in brief: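 Pre-activated (IL-1β/TNFα) JNK3 in HepG2 lysates phosphorylates biotin-GST-cJun(1-79), 10 uM ATP; anti-phospho-cJun(Ser73) AlphaScreen read at room temperature, pH 7.6 Tris buffer. Compounds pre-incubated 15 min as titrations.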
# Glucocorticoid receptor (Homo sapiens), sequence (P04150 whole entry, looked up, the tested form may be a part): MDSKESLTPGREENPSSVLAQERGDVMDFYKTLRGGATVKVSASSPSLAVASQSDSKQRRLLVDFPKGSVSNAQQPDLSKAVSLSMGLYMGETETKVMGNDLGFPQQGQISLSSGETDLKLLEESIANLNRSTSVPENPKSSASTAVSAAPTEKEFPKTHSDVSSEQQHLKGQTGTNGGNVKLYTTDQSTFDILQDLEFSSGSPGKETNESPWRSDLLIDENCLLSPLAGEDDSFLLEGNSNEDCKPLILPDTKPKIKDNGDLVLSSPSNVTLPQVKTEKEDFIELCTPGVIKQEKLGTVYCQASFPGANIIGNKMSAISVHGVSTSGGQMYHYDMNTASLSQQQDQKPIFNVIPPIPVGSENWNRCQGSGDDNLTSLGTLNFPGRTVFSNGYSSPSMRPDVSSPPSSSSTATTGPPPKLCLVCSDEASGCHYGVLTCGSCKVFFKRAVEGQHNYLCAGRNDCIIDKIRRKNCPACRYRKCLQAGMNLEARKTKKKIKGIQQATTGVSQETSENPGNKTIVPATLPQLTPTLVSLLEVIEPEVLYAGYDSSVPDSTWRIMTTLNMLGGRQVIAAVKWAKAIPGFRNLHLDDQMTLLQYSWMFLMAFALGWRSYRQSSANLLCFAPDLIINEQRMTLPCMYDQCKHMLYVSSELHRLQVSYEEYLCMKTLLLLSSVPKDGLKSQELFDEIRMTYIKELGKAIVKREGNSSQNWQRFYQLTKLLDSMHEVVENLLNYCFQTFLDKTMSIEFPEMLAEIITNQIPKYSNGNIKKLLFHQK
SMILES,Potency [1] [µM],Potency [2] [µM],outcome [3]
COC(=O)[C@H](NC(=O)c1cc(-c2ccccc2)nc2ccccc12)c1ccccc1,> 46,> 46,inactive
CCc1ccc2c(-c3cccc(Cl)c3)nc(=O)n(CC)c2n1,> 46,> 46,inactive
CCCCCCCCCCC/C=C\C(C)(C)/C=C\CCCC(=O)O,> 46,–,inactive
O=C(O)Cc1c[nH]c2ccc(O)cc12,> 46,–,inactive
CCCn1c(=O)c(C)cn2nc(N)nc12,> 46,> 46,inactive
Cc1cc2c(cc1Cl)N(C(=O)Nc1ccnc3ccccc13)CC2,> 46,> 46,inactive
Oc1cc(O)c2c(c1)O[C@H](c1ccc(O)c(O)c1)[C@@H](O)C2,> 46,–,inactive
O=C(OCCN1CCOCC1)C1(c2ccccc2)CCCCC1,> 46,> 46,inactive
CCN(CC)CCCCCCCCOC(=O)c1cc(OC)c(OC)c(OC)c1,> 46,> 46,inactive
Nc1ccc(N2C(=O)c3ccccc3C2=O)c(Cl)c1,> 46,> 46,inactive
COc1cc2c(CCNC(C)=O)c[nH]c2cc1O,> 46,–,inactive
CC1CCN(CC[C@H]2CCCN2S(=O)(=O)c2cccc(O)c2)CC1,> 46,> 46,inactive
O=C(O)C1=CCCNC1,> 46,–,inactive
CN1CCc2cc(Cl)c(O)cc2[C@@H](c2ccccc2)C1,> 46,> 46,inactive
O=C(O)c1ccccc1Nc1cccc(OCc2ccc3ccccc3n2)c1,> 46,> 46,inactive
N[C@H](C(=O)O)[C@H](O)C(=O)O,> 46,> 46,inactive
O=c1onc2cnc3ccccc3n12,> 46,–,inactive
COc1ccccc1N1CCN(CCN(C(=O)c2ccc(F)cc2)c2ccccn2)CC1,> 46,–,inactive
COc1cc(CNC(=O)CCCCCCC(C)C)ccc1O,> 46,–,inactive
C[C@](Cc1ccc(O)c(O)c1)(NN)C(=O)O,> 46,–,inactive
N=C(N)SCCN,> 46,–,inactive
CCCCCC[C@@H]([C@@H](C)O)n1cnc2c(N)ncnc21,> 46,–,inactive
